“And” between values parts separate entries of the source, which are not always exact repeats. Identical values can stand only once. The panel holds about 83,000 compounds, 20% with a hit somewhere; the sample as a whole holds those more often.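 Method: cells in 96-well plates; compound added at one concentration; 48 h incubation; percent growth measured; values under 10 scored active.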 The source made the active and inactive calls.
Columns and labels:
Experiment in all cases: NCI-60 one-dose screen, 48 h (100 = growth as untreated, 0 = no growth, -100 = all killed)
Conditions in all cases: 10 µM unless noted
SR leukemia = tested on: SR leukemia
RPMI-8226 leukemia = tested on: RPMI-8226 leukemia
OVCAR-8 ovarian = tested on: OVCAR-8 ovarian
OVCAR-5 ovarian = tested on: OVCAR-5 ovarian
OVCAR-4 ovarian = tested on: OVCAR-4 ovarian
SK-OV-3 ovarian = tested on: SK-OV-3 ovarian
IGROV1 ovarian = tested on: IGROV1 ovarian
OVCAR-3 ovarian = tested on: OVCAR-3 ovarian
HS 578T breast = tested on: HS 578T breast
NCI/ADR-RES ovarian = tested on: NCI/ADR-RES ovarian
T-47D breast = tested on: T-47D breast
BT-549 breast = tested on: BT-549 breast
MDA-MB-435 melanoma = tested on: MDA-MB-435 melanoma
MCF7 breast = tested on: MCF7 breast
HCT-116 colon = tested on: HCT-116 colon
HCC-2998 colon = tested on: HCC-2998 colon
KM12 colon = tested on: KM12 colon
SW-620 colon = tested on: SW-620 colon

Measured: growth

Oc1cccnc1CN1CCOCC1
inactive: SR leukemia 103% | RPMI-8226 leukemia 104% and 96.7% | OVCAR-8 ovarian 93.5% and 95.3% | OVCAR-5 ovarian 112% and 92.8% | OVCAR-4 ovarian 94.9% | SK-OV-3 ovarian 101% and 105% | IGROV1 ovarian 106% and 109% | OVCAR-3 ovarian 118% and 110% | HS 578T breast 115% and 105% | NCI/ADR-RES ovarian 106% and 94.6% | T-47D breast 93.1% | BT-549 breast 118% and 115% | MDA-MB-435 melanoma 109% and 99.3% | MCF7 breast 95.2% and 90.7% | HCT-116 colon 104% and 103% | HCC-2998 colon 102% and 99.6% | KM12 colon 112% and 108%

COCCNC(C)=O
inactive: SR leukemia 118% | RPMI-8226 leukemia 114% | OVCAR-8 ovarian 114% | OVCAR-5 ovarian 94.9% | OVCAR-4 ovarian 104% | SK-OV-3 ovarian 102% | IGROV1 ovarian 106% | OVCAR-3 ovarian 113% | HS 578T breast 106% | NCI/ADR-RES ovarian 120% | BT-549 breast 106% | MDA-MB-435 melanoma 105% | SW-620 colon 105% | MCF7 breast 94.1% | HCT-116 colon 105% | HCC-2998 colon 118% | KM12 colon 103%

CCN(CC)CCNC(=O)c1ccc(NCN2C(=O)NC(c3ccccc3)(c3ccccc3)C2=O)cc1
inactive: SR leukemia 99.5% and 113% | RPMI-8226 leukemia 104% | OVCAR-8 ovarian 99.9% and 111% | OVCAR-5 ovarian 104% and 119% | OVCAR-4 ovarian 105% and 104% | SK-OV-3 ovarian 123% and 90.9% | IGROV1 ovarian 144% and 107% | OVCAR-3 ovarian 110% and 98.8% | HS 578T breast 98.4% and 103% | NCI/ADR-RES ovarian 107% and 111% | T-47D breast 117% and 95.2% | BT-549 breast 107% and 120% | MDA-MB-435 melanoma 94.6% and 103% | MCF7 breast 98.4% and 94.6% | HCT-116 colon 104% and 95.1% | HCC-2998 colon 102% and 125% | KM12 colon 106% and 101%

Cc1onc(-c2c(F)cccc2Cl)c1-c1ncc(-c2ccc(Cl)cc2)o1
inactive: SR leukemia 11% | RPMI-8226 leukemia 26.2% and 23.4% | OVCAR-8 ovarian 55.7% and 35.5% | OVCAR-5 ovarian 73.5% and 68.1% | OVCAR-4 ovarian 80.9% and 47.9% | SK-OV-3 ovarian 71% and 61.4% | IGROV1 ovarian 49.1% and 33.3% | OVCAR-3 ovarian 63.4% and 45.9% | HS 578T breast 84.8% and 57.3% | NCI/ADR-RES ovarian 57.4% and 27.2% | T-47D breast 73.9% and 35.8% | MDA-MB-435 melanoma 46.8% and 37.7% | MCF7 breast 61.9% and 20.5% | HCC-2998 colon 61.2% and 56.8% | KM12 colon 43.4% and 34.7%

COc1cc(Cl)ccc1C
inactive: SR leukemia 71.2% | RPMI-8226 leukemia 105% | OVCAR-8 ovarian 87.5% | OVCAR-5 ovarian 71.1% | OVCAR-4 ovarian 76.4% | SK-OV-3 ovarian 93.2% | IGROV1 ovarian 72.3% | OVCAR-3 ovarian 111% | HS 578T breast 115% | NCI/ADR-RES ovarian 97.4% | T-47D breast 94.9% | MDA-MB-435 melanoma 102% | SW-620 colon 52.8% | MCF7 breast 56.8% | HCT-116 colon 59% | HCC-2998 colon 105% | KM12 colon 92.8%

Nc1ccc(O)c(C(=O)O)c1
inactive: SR leukemia 99.8% | RPMI-8226 leukemia 65% and 108% | OVCAR-8 ovarian 99.2% and 106% and 109% | OVCAR-5 ovarian 121% and 102% and 91.1% | OVCAR-4 ovarian 84% and 105% and 108% | SK-OV-3 ovarian 105% and 106% and 119% | IGROV1 ovarian 96.8% and 111% and 105% | OVCAR-3 ovarian 100% and 101% and 115% | HS 578T breast 112% | NCI/ADR-RES ovarian 103% and 111% and 93.9% | T-47D breast 95% and 104% and 106% | MDA-MB-435 melanoma 99.8% and 101% and 108% | SW-620 colon 96.7% and 94.1% and 103% | MCF7 breast 86.4% and 102% and 107% | HCT-116 colon 98.7% and 99.9% and 85.5% | HCC-2998 colon 107% and 104% and 99.9% | KM12 colon 101% and 107% and 91.5%

Cc1cc(-c2ccc(N=Nc3c(C)nn(-c4ccc(S(=O)(=O)O)cc4)c3O)c(C)c2)ccc1N=Nc1ccc(O)c(C(=O)O)c1
inactive: SR leukemia 86% | RPMI-8226 leukemia 81.7% | OVCAR-8 ovarian 95.7% | OVCAR-5 ovarian 94.4% | OVCAR-4 ovarian 106% | SK-OV-3 ovarian 96.9% | OVCAR-3 ovarian 106% | HS 578T breast 91.8% | NCI/ADR-RES ovarian 104% | T-47D breast 99.7% | MDA-MB-435 melanoma 110% | SW-620 colon 98.8% | MCF7 breast 94% | HCT-116 colon 99.8% | HCC-2998 colon 94% | KM12 colon 96.1%
active: IGROV1 ovarian -9.24%

Nc1ccc2ccc(NS(=O)(=O)N3CCCCC3)cc2c1
active: SR leukemia 6.48% | OVCAR-3 ovarian -9.56% | NCI/ADR-RES ovarian -24.8% | MDA-MB-435 melanoma -14.7% | HCC-2998 colon -3.22%
inactive: RPMI-8226 leukemia 46% | OVCAR-8 ovarian 34.2% | OVCAR-5 ovarian 56.1% | OVCAR-4 ovarian 39.2% | SK-OV-3 ovarian 31.8% | IGROV1 ovarian 76.3% | HS 578T breast 20.9% | T-47D breast 46.8% | SW-620 colon 27.9% | MCF7 breast 17.8% | KM12 colon 15%

CCOC(=O)c1csc(N)n1
inactive: SR leukemia 102% | RPMI-8226 leukemia 83.7% and 97.4% | OVCAR-8 ovarian 97.4% | OVCAR-5 ovarian 106% and 104% | OVCAR-4 ovarian 104% and 94.9% | SK-OV-3 ovarian 101% and 98% | IGROV1 ovarian 56.3% and 109% | OVCAR-3 ovarian 108% and 107% | HS 578T breast 95.1% and 101% | NCI/ADR-RES ovarian 111% and 104% | BT-549 breast 102% and 105% | MDA-MB-435 melanoma 99% and 102% | SW-620 colon 104% and 103% | MCF7 breast 91.8% and 90.8% | HCT-116 colon 107% and 99.4% | HCC-2998 colon 115% and 101% | KM12 colon 110% and 108%

N#Cc1c[nH]n2ccnc12
inactive: SR leukemia 120% | RPMI-8226 leukemia 112% | OVCAR-8 ovarian 98.2% | OVCAR-5 ovarian 107% | OVCAR-4 ovarian 118% | SK-OV-3 ovarian 95.3% | IGROV1 ovarian 93.1% | OVCAR-3 ovarian 110% | HS 578T breast 117% | NCI/ADR-RES ovarian 105% | BT-549 breast 98.3% | MDA-MB-435 melanoma 114% | SW-620 colon 119% | MCF7 breast 102% | HCT-116 colon 95.2% | HCC-2998 colon 113% | KM12 colon 109%

CC(=O)/C(N=Nc1ccc(S(=O)(=O)c2ccc(N=N/C(C(C)=O)=C(/C)O)cc2)cc1)=C(\C)O
inactive: SR leukemia 101% | RPMI-8226 leukemia 86.7% | OVCAR-8 ovarian 102% | OVCAR-5 ovarian 110% | OVCAR-4 ovarian 107% | SK-OV-3 ovarian 112% | IGROV1 ovarian 92.9% | OVCAR-3 ovarian 105% | HS 578T breast 109% | NCI/ADR-RES ovarian 102% | T-47D breast 113% | MDA-MB-435 melanoma 118% | MCF7 breast 96.1% | HCT-116 colon 93.2% | HCC-2998 colon 96.4% | KM12 colon 94.8%

CN(C)CC(CN(C)C)C(O)c1ccccc1 (configuration not stated)
inactive: SR leukemia 111% | RPMI-8226 leukemia 108% | OVCAR-8 ovarian 104% | OVCAR-5 ovarian 106% | OVCAR-4 ovarian 102% | SK-OV-3 ovarian 103% | IGROV1 ovarian 106% | OVCAR-3 ovarian 115% | HS 578T breast 108% | NCI/ADR-RES ovarian 100% | T-47D breast 95.2% | MDA-MB-435 melanoma 112% | SW-620 colon 111% | MCF7 breast 98.5% | HCT-116 colon 101% | HCC-2998 colon 111% | KM12 colon 102%

OCc1ccccc1F
inactive: SR leukemia 92.6% | RPMI-8226 leukemia 106% | OVCAR-8 ovarian 83.3% | OVCAR-5 ovarian 76.9% | OVCAR-4 ovarian 97.5% | SK-OV-3 ovarian 87% | IGROV1 ovarian 85.7% | OVCAR-3 ovarian 132% | HS 578T breast 109% | NCI/ADR-RES ovarian 75.7% | T-47D breast 95.9% | MDA-MB-435 melanoma 97.6% | SW-620 colon 58% | MCF7 breast 72.2% | HCT-116 colon 58.2% | HCC-2998 colon 93.2% | KM12 colon 107%
